Active and inactive are the calls of the source. The rule behind the calls is not given here.

Microtubule-associated protein tau (Homo sapiens), sequence (P10636 whole entry, looked up): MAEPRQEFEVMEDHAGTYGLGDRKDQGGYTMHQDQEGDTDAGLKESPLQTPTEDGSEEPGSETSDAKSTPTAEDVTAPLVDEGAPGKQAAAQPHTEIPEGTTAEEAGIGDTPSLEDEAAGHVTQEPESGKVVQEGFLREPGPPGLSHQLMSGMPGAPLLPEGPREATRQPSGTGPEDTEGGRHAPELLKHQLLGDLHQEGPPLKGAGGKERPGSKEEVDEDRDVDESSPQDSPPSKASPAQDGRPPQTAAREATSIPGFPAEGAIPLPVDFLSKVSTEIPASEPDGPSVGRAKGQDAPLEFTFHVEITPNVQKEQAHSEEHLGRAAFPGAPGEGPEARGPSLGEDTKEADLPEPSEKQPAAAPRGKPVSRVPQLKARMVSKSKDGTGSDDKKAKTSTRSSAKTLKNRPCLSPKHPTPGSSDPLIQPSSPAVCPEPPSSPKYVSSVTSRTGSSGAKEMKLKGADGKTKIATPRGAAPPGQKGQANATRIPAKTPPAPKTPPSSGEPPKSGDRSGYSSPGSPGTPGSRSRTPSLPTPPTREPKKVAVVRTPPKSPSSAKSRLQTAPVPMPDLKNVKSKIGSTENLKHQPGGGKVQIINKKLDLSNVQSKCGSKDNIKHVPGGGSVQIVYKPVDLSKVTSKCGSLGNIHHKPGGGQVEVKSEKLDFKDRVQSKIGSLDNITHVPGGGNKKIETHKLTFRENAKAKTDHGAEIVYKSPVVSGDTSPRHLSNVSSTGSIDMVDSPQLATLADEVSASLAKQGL

The first assay addresses Microtubule-associated protein tau (Homo sapiens) (UniProt P10636). The assay is described as follows: Tau Fibrillization assay. The conditions noted are these: His6-htau40 arachidonic acid fibrillization, TEM filament length; at 0.72 µM; stronger effect = lower value. From the text:
NIH Molecular Libraries Screening Centers Network [MLSCN] NIH Chemical Genomics Center [NCGC] MLSCN Grant: 1 X01 MH079825-01 Assay Provider: Jeffrey A. Kuret, Ohio State University NCGC Assay Overview: A number of solution-based assays are available for quantifying the amount of aggregated protein, such as fluorescence spectroscopy, sedimentation, and static and laser light scattering. However, none of these methods allows direct visualization of filaments. Transmission electron microscopy (TEM) can complement these solution-based assays by providing information on filament morphology and length distributions. In vitro fibrillization of htau40 was performed in the presence or absence of selected compounds. The resultant filaments were detected after absorption onto formvar and carbon coated grids and examined by TEM. Random digital images of each experimental condition were obtained, imported into imaging software, and quantified for filament length and number.
NCGC Assay Protocol Summary Aggregation of His6-htau40 (5 uM final concentration) in assembly buffer was induced with arachidonic acid (50 uM final concentration) in the presence or absence of selected library compounds. Each compound was tested at IC50 and four times the IC50values as determined by the tau ThS binding assay. After incubation (18 h at 37 degrees Celsius), reactions were diluted 5-fold in distilled water and assayed by transmission electron microscopy as described previously (Necula and Kuret, 2004). […] 28(3), 251-60. Necula, M., Chirita, C. N., and Kuret, J. (2003) J. Biol. Chem. 278, 46674-46680.
With `CN(C)c1ccc(C(=C2C=CC(=[N+](C)C)C=C2)c2ccc(N(C)C)cc2)cc1`, the filament length was 50.3% (active).

Staying with this assay, now noted: His6-htau40 arachidonic acid fibrillization, TEM filament length; at 0.76 µM; stronger effect = lower value.
In the case of `Cc1cc(-c2ccc(N=Nc3ccc4c(S(=O)(=O)O)cc(S(=O)(=O)O)c(N)c4c3O)c(C)c2)ccc1N=Nc1ccc2c(S(=O)(=O)O)cc(S(=O)(=O)O)c(N)c2c1O`, the filament length is 91.8% (inactive).

Still in this assay, the particulars now being: His6-htau40 arachidonic acid fibrillization, TEM filament length; at 4 µM; stronger effect = lower value.
In the case of `CN(C)c1ccc(/C=C2/C(=O)Nc3ccccc32)cc1`, the filament length was 41.8% (active).

The same assay, now with this note: His6-htau40 arachidonic acid fibrillization, TEM filament length; at 6.4 µM; stronger effect = lower value.
Turning to `N=C1C=CC(=C(c2ccc(N)cc2)c2ccc(N)cc2)C=C1`, the filament length was 50.8% (active).

Still in this assay, the particulars now being: His6-htau40 arachidonic acid fibrillization, TEM filament length; at 8.2 µM; stronger effect = lower value.
As to `COc1cccc2c1C(=N)c1c(O)c3c(c(O)c1C2=O)C[C@](O)(C(C)=O)C[C@@H]3O[C@H]1C[C@H](N)[C@@H](O)[C@H](C)O1`, the filament length was 86.9% (inactive).

The same assay, now with this note: His6-htau40 arachidonic acid fibrillization, TEM filament length; at 8.4 µM; stronger effect = lower value.
On to `Cc1ccc2nc(-c3ccc(N=Nc4cc(S(=O)(=O)O)c5ccccc5c4O)cc3)sc2c1S(=O)(=O)O`, for which the filament length is 111% (inactive).

Staying with this assay, now noted: His6-htau40 arachidonic acid fibrillization, TEM filament length; filament length at lower concentration; at 0.18 µM; stronger effect = lower value.
The compound `CN(C)c1ccc(C(=C2C=CC(=[N+](C)C)C=C2)c2ccc(N(C)C)cc2)cc1` displayed a filament length of 109%.

Staying with this assay, now noted: His6-htau40 arachidonic acid fibrillization, TEM filament length; filament length at lower concentration; at 0.19 µM; stronger effect = lower value.
In turn, `Cc1cc(-c2ccc(N=Nc3ccc4c(S(=O)(=O)O)cc(S(=O)(=O)O)c(N)c4c3O)c(C)c2)ccc1N=Nc1ccc2c(S(=O)(=O)O)cc(S(=O)(=O)O)c(N)c2c1O` showed a filament length of 116%.

The assay is the same for the next values; noted with them: His6-htau40 arachidonic acid fibrillization, TEM filament length; filament length at lower concentration; at 1 µM; stronger effect = lower value.
In turn, `CN(C)c1ccc(/C=C2/C(=O)Nc3ccccc32)cc1` yielded a filament length of 94.5%.

The same assay, now with this note: His6-htau40 arachidonic acid fibrillization, TEM filament length; filament length at lower concentration; at 1.6 µM; stronger effect = lower value.
With `N=C1C=CC(=C(c2ccc(N)cc2)c2ccc(N)cc2)C=C1`, the filament length came to 114%.

The assay is the same for the next values; noted with them: His6-htau40 arachidonic acid fibrillization, TEM filament length; filament length at lower concentration; at 2.1 µM; stronger effect = lower value.
As to `Cc1ccc2nc(-c3ccc(N=Nc4cc(S(=O)(=O)O)c5ccccc5c4O)cc3)sc2c1S(=O)(=O)O`, the filament length is 100%.
Still for that read-out and setting: with `COc1cccc2c1C(=N)c1c(O)c3c(c(O)c1C2=O)C[C@](O)(C(C)=O)C[C@@H]3O[C@H]1C[C@H](N)[C@@H](O)[C@H](C)O1` the figure was 91.3%.

(Values after PubChem BioAssay AID991 (National Center for Advancing Translational Sciences (NCATS), 2007).)
